The values that follow come from PubChem BioAssay (NCI).

Compounds without any hit were thinned out: in the full panel of roughly 83,000, 20% have a hit.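 In brief: 96-well plates, 48 h treatment, single concentration, percent growth endpoint.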 Unmarked numbers belong to inactive results. Active and inactive are the calls of the source. How the source made its calls: active means growth percent below 10; inactive means the rest.

The assay deals with HL-60(TB) leukemia. Nature of the assay: NCI-60 one-dose screen, 48 h (100 = growth as untreated, 0 = no growth, -100 = all killed). The conditions noted are these: 10 µM unless noted.
As to `CC(=O)c1ccccc1NC(=O)C(C)(c1ccccc1)c1ccccc1`, the growth was 94.3%.

Turning to `COc1cc(-c2nn(-c3cccc(NC(=O)c4cccc(C(F)(F)F)c4)c3)cc2-c2ccncc2)ccc1Cl`, the growth is 1.93% (active).

As for `COc1ccc(CNc2c3ccccc3nc3ccccc23)cc1F`, the growth is 12.9%.

For the compound `O=S(=O)(NCCCNc1nccc(-c2c(-c3ccccc3)nc3occn23)n1)c1ccc(Cl)cc1`, the growth was 101%.
